# Assay results published in PubChem BioAssay (Tox21).
# “And” between values parts separate entries of the source, which are not always exact repeats. Equal values may be shown once. Inconclusive results are not listed. A call without a number means that no potency is given here. More than one record can exist for a structure, and the calls need not agree. The source made the active and inactive calls. Unless noted, calls follow the shape of the dose curve; as a rule, active = well fitted curve in the direction sought with a large enough effect in the repeat runs; inconclusive = weak or mixed curves; inactive = no such curve, though single readings can be large; an effect the other way counts as inactive or inconclusive.
# Tests used:
# [1] = qHTS assay to identify small molecule antagonists of the sonic hedgehog signaling (Shh) pathway (AID 1259369; calls by dose curve; also: nearly all actives have a fitted effect of over 45% in size; also: potency is read from the fitted curve at half-maximal effect)
# Procedure, shortened: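 Stable Gli1-Luc reporter NIH/3T3 clone; quantitative HTS in stimulated mode with conditioned medium. Luminescence measured after 24hr compound treatment at 37 C.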
# [2] = target: Estrogen receptor beta (Homo sapiens) (UniProt Q92731); assay: qHTS assay to identify small molecule agonists of the estrogen receptor beta (ER-beta) signaling pathway (AID 1259377; active = well fitted activation curve with a large enough effect in the signal ratio in the repeat runs, not every such curve was filed as active; the % refers to the signal ratio)
# Procedure, shortened: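 HEK293T ER-beta-UAS-bla; 2% charcoal-stripped FBS; cells pre-incubated 6 hr, compound 16 hr, 37C/5% CO2; LiveBLAzer B/G FRET substrate 2 h RT; fluorescence intensity read.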
# [3] = target: Estrogen receptor beta (Homo sapiens) (UniProt Q92731); assay: qHTS assay to identify small molecule antagonists of the estrogen receptor beta (ER-beta) signaling pathway (AID 1259378; active = well fitted inhibition curve with a large enough effect in the signal ratio in the repeat runs, not every such curve was filed as active; the % refers to the signal ratio; also: potency is read from the fitted curve at half-maximal effect)
# Procedure, shortened: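 Antagonist mode: compounds added to beta-lactamase reporter HEK293T ER-beta-UAS cells stimulated with E2 (1nM final), 16 hr at 37C. LiveBLAzer B/G FRET substrate, 2 hours room temperature, fluorescence read-out.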
# [4] = qHTS assay to identify small molecule agonists of the androgen receptor (AR) signaling pathway in the presence of an antagonist - cell viability counter screen (AID 1259379); also: nearly all actives have a fitted effect of over 25% in size; also: potency is read from the fitted curve at half-maximal effect
# Procedure, shortened: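 Nilutamide-containing (3.0uM final) MDA-kb2 cultures, 3,000 cells/well, were treated with compounds across 15 concentrations. After 16 hr at 37C with no CO2, cell viability was determined by CellTiter-Fluor fluorescence in the luciferase assay wells.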
# [5] = qHTS assay to identify small molecule agonists of the estrogen receptor beta (ER-beta) signaling pathway - cell viability counter screen (AID 1259380); also: nearly all actives have a fitted effect of over 30% in size; also: potency is read from the fitted curve at half-maximal effect
# Procedure, shortened: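 Steps: plate ER-beta-UAS-bla HEK293T cells, rest 6 hr; add compounds in DMSO; incubate 16 hr at 37C, 5% CO2; add FRET substrate 2 hr; add CellTiter-Glo, wait 30 min at room temperature; read luminescence.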
# [6] = target: Androgen receptor (Homo sapiens) (UniProt P10275); assay: qHTS assay to identify small molecule agonists of the androgen receptor (AR) signaling pathway in the presence of an antagonist (AID 1259381; calls by dose curve; also: nearly all actives have a fitted effect of over 15% in size)
# Procedure, shortened: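 Reporter-gene luminescence from MDA-kb2 cells exposed 16hr at 37C (0% CO2) to 15-point compound titrations with 3.0uM final nilutamide as AR antagonist.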
# [7] = qHTS assay to identify small molecule antagonists of the estrogen receptor beta (ER-beta) signaling pathway - cell viability counter screen (AID 1259382);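 also: HEK293T cells carrying ER-beta-UAS-bla reporter stimulated with estradiol; series mostly up to about 92 µM; nearly all actives have a fitted effect of over 55% in size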
# Procedure, shortened: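 Viability is scored by CellTiter-Glo luminescence (30 min, room temperature) in ER-beta-UAS-bla HEK293T wells already read for reporter fluorescence. Compound exposure lasts 16 hr at 37C alongside 1nM 17-beta-estradiol in charcoal-stripped serum medium.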
# [8] = target: Estrogen receptor (Homo sapiens) (UniProt P03372); assay: qHTS assay to identify small molecule agonists of the estrogen receptor alpha (ER-alpha) signaling pathway in the presence of an antagonist (AID 1259383; calls by dose curve; also: nearly all actives have a fitted effect of over 15% in size; also: potency is read from the fitted curve at half-maximal effect; as to activation: top concentration of the series differs between compounds)
# Procedure, shortened: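 Readout was ERE-driven luciferase luminescence in VM7Luc4E2 cells, which express full-length ER-alpha endogenously. Compounds were tested at 15 concentrations for 22hr alongside 10.0nM ICI-182,780 (final concentration).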
# [9] = qHTS assay to identify small molecule agonists or antagonists of the thyroid stimulating hormone receptor (TSHR) signaling pathway - wild type cell line counter screen (AID 1259384; calls by dose curve)
# Procedure, shortened: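 Counter screen in untransfected Hek293: compounds (15-point titration, triplicate) plus phosphodiesterase inhibitor Ro20-1724 added after 18 h plating; 30 min RT. Intracellular cAMP via competitive d2/cryptate immunoassay, 1 h incubation.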
# [10] = target: Thyrotropin receptor (Homo sapiens) (UniProt P16473); assay: qHTS assay to identify small molecule antagonists of the thyroid stimulating hormone receptor (TSHR) signaling pathway (AID 1259385; calls by dose curve; also: nearly all actives have a fitted effect of over 20% in size)
# Procedure, shortened: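 Antagonist mode: compound-treated TSHR-expressing HEK293 cells were stimulated with 1.5 ng/mL TSH (final) in presence of Ro20-1724 for 30 min at RT. HTRF cAMP detection after 1 h; each compound tested at 15 concentrations, triplicate.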
# [11] = qHTS assay to identify small molecule agonists of the estrogen receptor alpha (ER-alpha) signaling pathway in the presence of an antagonist - cell viability counter screen (AID 1259386);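 also: series mostly up to about 92 µM; cells exposed to compounds for 22 h at 37 °C before the viability read; nearly all actives have a fitted effect of over 30% in size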
# Procedure, shortened: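 In this counter screen, compound effects on VM7Luc4E2 viability were tested in the presence of the antagonist ICI-182,780 at 10.0nM final. Compounds were dosed at 15 concentrations, exposure lasted 22hr, and the CellTiter-Fluor signal was read.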
# [12] = target: Progesterone receptor (Homo sapiens) (UniProt P06401); assay: qHTS assay to identify small molecule agonists of the progesterone receptor (PR) signaling pathway (AID 1346784; calls by dose curve; also: nearly all actives have a fitted effect of over 30% in size)
# Procedure, shortened: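 Beta-lactamase reporter read-out: after 16 hr compound treatment at 37C and a further 2 hr at room temperature with LiveBLAzer B/G FRET substrate, fluorescence was measured in PR-UAS-bla HEK 293T cells grown in 2% charcoal-stripped serum.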
# [13] = target: Progesterone receptor (Homo sapiens) (UniProt P06401); assay: qHTS assay to identify small molecule antagonists of the progesterone receptor (PR) signaling pathway (AID 1346795; active = well fitted inhibition curve with a large enough effect in the signal ratio in the repeat runs, not every such curve was filed as active; the % refers to the signal ratio; also: potency is read from the fitted curve at half-maximal effect)
# Procedure, shortened: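 Read-out is fluorescence from the LiveBLAzer B/G FRET substrate, cleaved by a UAS-controlled beta-lactamase in PR-UAS-bla HEK293T cells after 16 hr exposure to compound plus 1 nM promegestone (final), followed by 2 hr at room temperature.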
# [14] = qHTS assay to identify small molecule antagonists of the progesterone receptor (PR) signaling pathway - cell viability counter screen (AID 1346798);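 also: HEK293T PR-UAS-bla cells stimulated with the agonist R5020; series mostly up to about 92 µM; nearly all actives have a fitted effect of over 50% in size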
# Procedure, shortened: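 HEK293T PR-UAS-bla, 2% charcoal-stripped FBS; 4 hr pre-plate; cpd + R5020, 16 h 37C; LiveBLAzer read first; then CellTiter-Glo 30 min RT, luminescence.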
# [15] = qHTS assay to identify small molecule antagonists of the TGF-beta/Smad signaling pathway - cell viability counter screen (AID 1346824); also: nearly all actives have a fitted effect of over 50% in size
# Procedure, shortened: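 Cytotoxicity counter-screen run in the same wells as the beta-lactamase Smad reporter read: CellTiter-Glo luminescence after 30 min at room temperature. HEK 293T SBE-bla cells had 5 hr compound exposure at 37 C with TGF-beta1 (0.25 ng/mL stock).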
# [16] = qHTS assay to identify small molecule agonists of the TGF-beta/Smad signaling pathway - cell viability counter screen (AID 1346829); also: top concentration of the series differs between compounds; nearly all actives have a fitted effect of over 45% in size
# Procedure, shortened: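 Compound-treated SBE-bla HEK 293T cells (5 hr, 37 C) were assessed for viability with CellTiter-Glo in parallel with the reporter read.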
# [17] = qHTS assay to identify small molecule agonists of the TGF-beta/Smad signaling pathway (AID 1346859; active = well fitted activation curve with a large enough effect in the signal ratio in the repeat runs, not every such curve was filed as active; the % refers to the signal ratio; also: series mostly up to about 77 µM)
# Procedure, shortened: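 SBE-bla HEK 293T, 4,000 cells/well, plated o/n; cpd in DMSO, 5 hr, 37 C/5% CO2; B/G FRET substrate 2 hr RT; ex 405, em 460/530 nm.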
# [18] = target: Thyrotropin-releasing hormone receptor (Homo sapiens) (UniProt P34981); assay: qHTS assay to identify small molecule antagonists of the thyrotropin-releasing hormone receptor (TRHR) signaling pathway (AID 1346877; active = well fitted inhibition curve with a large enough effect in the repeat runs, not every such curve was filed as active; also: series mostly up to about 51 µM)
# Procedure, shortened: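 Kinetic fluorescence (3 min, 1 s resolution) following stimulation with TRH at 1 nM final; HEK293 cells bearing human TRHR; 5 min compound preincubation at RT; concentration-response over 15 points, triplicates.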
# [19] = qHTS assay to identify small molecule agonists of the progesterone receptor (PR) signaling pathway - cell viability counter screen (AID 1346799; calls by dose curve; also: nearly all actives have a fitted effect of over 45% in size)
# Procedure, shortened: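 Luminescence from CellTiter-Glo, added after the beta-lactamase FRET read in the same wells, gave cytotoxicity in PR-UAS-bla HEK293T cells treated with compounds for 16 hr at 37C.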
# [20] = target: Thyrotropin-releasing hormone receptor (Homo sapiens) (UniProt P34981); assay: qHTS assay to identify small molecule agonists of the thyrotropin-releasing hormone receptor (TRHR) signaling pathway (AID 1346891; calls by dose curve; also: series mostly up to about 58 µM)
# Procedure, shortened: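 Intracellular calcium rise, read as fluorescence every second for 3 min, served as the agonist signal in dye-loaded HEK293 cells expressing TRHR; each compound ran at 15 concentrations in triplicate.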
# Chain of Progesterone receptor (Homo sapiens) (P06401 whole entry, looked up): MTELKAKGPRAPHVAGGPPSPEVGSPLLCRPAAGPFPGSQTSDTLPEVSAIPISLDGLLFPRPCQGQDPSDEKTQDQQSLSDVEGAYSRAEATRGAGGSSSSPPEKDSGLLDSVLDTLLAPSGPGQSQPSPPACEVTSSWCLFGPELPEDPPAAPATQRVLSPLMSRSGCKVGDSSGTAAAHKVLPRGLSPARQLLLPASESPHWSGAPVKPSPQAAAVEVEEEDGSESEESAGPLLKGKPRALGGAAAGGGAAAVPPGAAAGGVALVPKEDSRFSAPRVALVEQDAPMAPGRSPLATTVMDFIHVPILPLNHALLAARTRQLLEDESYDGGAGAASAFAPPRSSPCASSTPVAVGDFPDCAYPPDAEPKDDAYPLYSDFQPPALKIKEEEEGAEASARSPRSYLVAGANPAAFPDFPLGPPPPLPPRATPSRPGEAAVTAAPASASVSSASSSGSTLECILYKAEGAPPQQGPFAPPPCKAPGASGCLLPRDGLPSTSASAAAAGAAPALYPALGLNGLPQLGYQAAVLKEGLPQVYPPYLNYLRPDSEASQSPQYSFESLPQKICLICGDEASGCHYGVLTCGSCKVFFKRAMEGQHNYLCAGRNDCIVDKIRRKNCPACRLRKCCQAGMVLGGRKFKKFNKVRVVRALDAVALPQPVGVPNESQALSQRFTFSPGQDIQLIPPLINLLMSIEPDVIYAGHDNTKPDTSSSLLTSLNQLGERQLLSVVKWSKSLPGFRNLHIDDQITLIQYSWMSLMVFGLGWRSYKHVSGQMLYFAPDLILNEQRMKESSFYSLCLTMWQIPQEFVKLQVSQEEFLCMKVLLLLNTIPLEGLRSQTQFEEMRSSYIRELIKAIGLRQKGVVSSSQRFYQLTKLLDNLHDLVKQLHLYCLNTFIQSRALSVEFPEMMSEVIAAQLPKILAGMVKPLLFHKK
# Chain of Estrogen receptor beta (Homo sapiens) (Q92731 whole entry, looked up): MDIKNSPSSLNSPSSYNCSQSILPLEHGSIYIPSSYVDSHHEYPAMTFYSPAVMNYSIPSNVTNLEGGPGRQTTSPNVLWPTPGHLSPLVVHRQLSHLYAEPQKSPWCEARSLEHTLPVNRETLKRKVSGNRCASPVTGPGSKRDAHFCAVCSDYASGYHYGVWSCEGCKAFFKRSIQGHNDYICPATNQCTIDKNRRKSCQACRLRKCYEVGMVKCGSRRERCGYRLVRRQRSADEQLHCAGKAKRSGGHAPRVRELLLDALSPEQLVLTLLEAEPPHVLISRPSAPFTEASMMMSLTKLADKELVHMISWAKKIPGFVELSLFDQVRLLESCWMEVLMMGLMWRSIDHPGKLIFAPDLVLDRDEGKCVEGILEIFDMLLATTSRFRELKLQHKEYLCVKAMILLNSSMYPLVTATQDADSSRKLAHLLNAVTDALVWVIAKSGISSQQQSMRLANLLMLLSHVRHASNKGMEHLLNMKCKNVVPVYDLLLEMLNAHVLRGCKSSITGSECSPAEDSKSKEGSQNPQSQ
# Chain of Thyrotropin-releasing hormone receptor (Homo sapiens) (P34981 whole entry, looked up): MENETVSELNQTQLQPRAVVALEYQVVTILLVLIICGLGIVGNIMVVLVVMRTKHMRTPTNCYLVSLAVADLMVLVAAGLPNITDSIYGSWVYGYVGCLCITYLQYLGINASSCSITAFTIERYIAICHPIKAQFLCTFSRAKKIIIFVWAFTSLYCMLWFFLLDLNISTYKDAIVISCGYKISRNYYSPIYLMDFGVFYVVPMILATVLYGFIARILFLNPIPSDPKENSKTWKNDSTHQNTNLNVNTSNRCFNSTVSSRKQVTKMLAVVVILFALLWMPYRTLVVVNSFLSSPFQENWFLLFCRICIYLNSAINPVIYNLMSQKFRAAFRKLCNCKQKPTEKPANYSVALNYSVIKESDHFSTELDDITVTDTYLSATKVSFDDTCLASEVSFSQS
# Chain of Androgen receptor (Homo sapiens) (P10275 whole entry, looked up): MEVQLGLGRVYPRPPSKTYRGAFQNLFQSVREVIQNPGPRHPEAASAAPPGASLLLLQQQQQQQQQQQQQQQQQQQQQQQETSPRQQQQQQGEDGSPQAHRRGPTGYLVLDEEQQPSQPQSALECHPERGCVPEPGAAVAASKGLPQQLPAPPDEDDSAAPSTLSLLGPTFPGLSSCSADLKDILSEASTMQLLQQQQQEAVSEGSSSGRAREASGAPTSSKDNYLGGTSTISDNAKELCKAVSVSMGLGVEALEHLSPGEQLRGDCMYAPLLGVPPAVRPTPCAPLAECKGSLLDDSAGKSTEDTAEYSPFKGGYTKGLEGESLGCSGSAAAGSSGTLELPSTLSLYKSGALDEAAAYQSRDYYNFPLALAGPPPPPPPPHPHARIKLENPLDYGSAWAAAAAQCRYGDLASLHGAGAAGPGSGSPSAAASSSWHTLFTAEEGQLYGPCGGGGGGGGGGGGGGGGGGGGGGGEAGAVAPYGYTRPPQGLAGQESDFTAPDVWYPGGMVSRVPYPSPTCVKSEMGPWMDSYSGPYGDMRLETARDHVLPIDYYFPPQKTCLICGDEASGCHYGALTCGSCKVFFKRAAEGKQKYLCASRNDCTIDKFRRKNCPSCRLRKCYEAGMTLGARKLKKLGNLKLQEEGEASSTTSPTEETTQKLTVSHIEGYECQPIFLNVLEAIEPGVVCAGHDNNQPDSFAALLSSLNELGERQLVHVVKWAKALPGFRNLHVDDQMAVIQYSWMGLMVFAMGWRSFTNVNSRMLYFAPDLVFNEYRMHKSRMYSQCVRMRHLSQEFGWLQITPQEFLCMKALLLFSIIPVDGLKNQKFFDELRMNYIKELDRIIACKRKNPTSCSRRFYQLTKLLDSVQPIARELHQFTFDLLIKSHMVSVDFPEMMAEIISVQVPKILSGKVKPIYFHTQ
# Chain of Estrogen receptor (Homo sapiens) (P03372 whole entry, looked up): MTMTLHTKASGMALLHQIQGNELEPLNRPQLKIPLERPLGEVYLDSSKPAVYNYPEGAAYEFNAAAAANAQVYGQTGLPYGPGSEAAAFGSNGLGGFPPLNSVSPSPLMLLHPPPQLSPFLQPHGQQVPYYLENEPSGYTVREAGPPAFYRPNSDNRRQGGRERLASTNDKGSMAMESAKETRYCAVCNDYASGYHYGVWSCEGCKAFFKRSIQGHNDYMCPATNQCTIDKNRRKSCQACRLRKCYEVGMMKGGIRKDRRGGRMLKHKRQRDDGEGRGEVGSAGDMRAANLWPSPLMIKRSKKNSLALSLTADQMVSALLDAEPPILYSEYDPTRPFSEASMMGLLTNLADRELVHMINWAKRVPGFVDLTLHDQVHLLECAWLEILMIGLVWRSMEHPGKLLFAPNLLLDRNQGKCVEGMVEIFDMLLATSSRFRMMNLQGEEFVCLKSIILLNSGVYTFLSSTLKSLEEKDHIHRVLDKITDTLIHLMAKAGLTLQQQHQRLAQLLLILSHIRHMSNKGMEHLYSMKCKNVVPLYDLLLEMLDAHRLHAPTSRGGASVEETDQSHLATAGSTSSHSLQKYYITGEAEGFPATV
# Chain of Thyrotropin receptor (Homo sapiens) (P16473 whole entry, looked up): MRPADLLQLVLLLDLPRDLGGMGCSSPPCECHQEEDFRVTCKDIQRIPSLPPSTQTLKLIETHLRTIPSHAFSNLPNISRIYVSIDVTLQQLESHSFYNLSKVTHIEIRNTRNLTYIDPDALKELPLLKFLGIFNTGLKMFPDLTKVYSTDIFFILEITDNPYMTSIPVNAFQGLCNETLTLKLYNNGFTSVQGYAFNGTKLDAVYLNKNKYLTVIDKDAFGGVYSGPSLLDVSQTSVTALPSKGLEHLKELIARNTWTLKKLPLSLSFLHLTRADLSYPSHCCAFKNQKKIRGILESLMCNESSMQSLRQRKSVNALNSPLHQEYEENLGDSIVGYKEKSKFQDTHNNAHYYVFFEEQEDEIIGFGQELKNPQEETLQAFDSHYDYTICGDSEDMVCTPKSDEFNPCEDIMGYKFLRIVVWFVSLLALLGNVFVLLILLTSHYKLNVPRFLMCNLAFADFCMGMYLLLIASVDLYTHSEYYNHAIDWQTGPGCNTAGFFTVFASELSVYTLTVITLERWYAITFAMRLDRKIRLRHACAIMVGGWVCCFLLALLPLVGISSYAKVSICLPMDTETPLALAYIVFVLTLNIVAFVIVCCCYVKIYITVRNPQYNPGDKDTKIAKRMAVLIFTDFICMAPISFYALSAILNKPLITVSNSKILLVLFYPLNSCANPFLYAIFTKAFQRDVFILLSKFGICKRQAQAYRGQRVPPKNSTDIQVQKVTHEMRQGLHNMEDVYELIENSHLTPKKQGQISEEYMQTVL
SMILES,Potency [1],outcome [2],Potency [3],Potency [4],Potency [5],outcome [6],Potency [7],Potency [8],Potency [9],outcome [10],Potency [11],Potency [12],Potency [13],Potency [14],Potency [15],Potency [16],outcome [17],outcome [18],Potency [19],Potency [20]
COc1cc(O)c(C(=O)c2ccccc2)cc1S(=O)(=O)O,inactive,inactive,inactive,inactive,inactive,inactive,inactive,inactive,inactive,inactive,inactive,inactive,inactive,inactive,inactive,inactive,inactive,inactive,,
CCCCCCCCCCCCCCCCCC(=O)OCC(O)CO (stereo unspecified),inactive,inactive,inactive,inactive,inactive,,inactive,inactive,inactive,inactive,inactive,inactive,inactive,inactive,inactive,inactive,inactive,inactive,inactive,inactive
COc1ccc(C(=O)c2ccccc2)c(O)c1,inactive,inactive,inactive,inactive,inactive,inactive,inactive,inactive,inactive,inactive,inactive,inactive,30.1 µM (active),inactive,inactive,inactive,inactive,inactive,inactive,
c1ccc2[nH]c(-c3cscn3)nc2c1,inactive,inactive,inactive,inactive,inactive,inactive,inactive,inactive,inactive,inactive,inactive,inactive,inactive,inactive,inactive,,inactive,inactive,,inactive
COc1ccc(O)cc1,21.7 µM (active),inactive,inactive,inactive,inactive,inactive,inactive,,inactive,inactive,inactive,inactive,inactive,inactive,inactive,inactive,inactive,inactive,inactive,
Cc1ccc(O)c(-n2nc3ccccc3n2)c1,60.6 µM (active) and inactive,inactive,inactive,inactive,inactive,,inactive,inactive and 1.54 µM (active),inactive,inactive,inactive,inactive,48.6 µM (active),inactive,inactive,,inactive,,inactive,
NC(N)=NC(N)=NCCc1ccccc1,inactive,inactive,inactive,48.3 µM (active) and 54.5 µM (active) and 26.6 µM (active),inactive,,inactive,inactive,inactive,inactive,inactive,inactive,inactive,,inactive,,inactive,,,
CC(=O)OC/C=C(C)/C=C/C=C(C)/C=C/C1=C(C)CCCC1(C)C,24.3 µM (active),inactive,54.5 µM (active),inactive,inactive,,inactive,inactive,inactive,inactive,inactive,inactive,inactive,inactive,inactive,inactive,inactive,inactive,,inactive
COc1cc2c(c(OC)c1OC)-c1ccc(OC)c(=O)cc1[C@@H](NC(C)=O)CC2,1.7 nM (active) and 2.4 nM (active),inactive,inactive,inactive,27 µM (active) and inactive,inactive,inactive,inactive,,,inactive,inactive,,,inactive,inactive,inactive,,,
COc1ccccc1O,inactive,inactive,inactive,inactive,inactive,,inactive,inactive,inactive,inactive,inactive,inactive,inactive,inactive,inactive,,inactive,inactive,,inactive
CCN1CCCC1=O,inactive,inactive,inactive,inactive,inactive,,inactive,inactive,inactive,inactive,inactive,,,inactive,inactive,,inactive,inactive,inactive,
COc1ccccc1NC(=O)CC(C)=O,inactive,inactive,inactive,inactive,inactive,,inactive,inactive,inactive,inactive,inactive,inactive,inactive,inactive,inactive,inactive,inactive,inactive,inactive,
CN/C(=C\[N+](=O)[O-])NCCSCc1ccc(CN(C)C)o1,inactive,inactive,inactive,inactive,inactive,,inactive,inactive,inactive,inactive,inactive,inactive,inactive,inactive,inactive,,inactive,inactive,inactive,inactive
COCC(C)N (stereo unspecified),inactive,inactive,inactive,inactive,inactive,inactive,inactive,inactive,inactive,inactive,inactive,,,inactive,inactive,inactive,inactive,inactive,inactive,inactive
COc1cc(C=O)ccc1O,inactive,inactive,inactive,inactive,inactive,inactive,inactive,inactive,inactive,inactive,inactive,inactive,inactive,inactive,inactive,,inactive,inactive,,
